Experiment in all cases: NCI-60 one-dose screen, 48 h (100 = growth as untreated, 0 = no growth, -100 = all killed)
One test deals with HCT-15 colon. Conditions: 10 µM unless noted.
The next test concerns HT29 colon. Conditions: 10 µM unless noted.
The next test deals with SNB-75 CNS. Conditions: 10 µM unless noted.
Another test concerns SNB-19 CNS. Conditions: 10 µM unless noted.
The subject of another test is U251 CNS. Conditions: 10 µM unless noted.
The test system of a further test is PC-3 prostate. Conditions: 10 µM unless noted.
The test system of another test is SK-MEL-5 melanoma. Conditions: 10 µM unless noted.
For the next test, the system named is UACC-62 melanoma. Conditions: 10 µM unless noted.
Another test has as its system LOX IMVI melanoma. Conditions: 10 µM unless noted.
The subject of the next test is SK-MEL-28 melanoma. Conditions: 10 µM unless noted.
The test system of a further test is SK-MEL-2 melanoma. Conditions: 10 µM unless noted.
The next test has as its system EKVX NSCLC. Conditions: 10 µM unless noted.
In a further test the test system is SN12C renal. Conditions: 10 µM unless noted.
The next test has as its system UO-31 renal. Conditions: 10 µM unless noted.
In the next test the test system is TK-10 renal. Conditions: 10 µM unless noted.
For another test, the system named is ACHN renal. Conditions: 10 µM unless noted.
The next test concerns CAKI-1 renal. Conditions: 10 µM.
Another test relates to A498 renal. Conditions: 10 µM unless noted.
Another test has as its system CCRF-CEM leukemia. Conditions: 10 µM unless noted.
The next test has as its system MOLT-4 leukemia. Conditions: 10 µM unless noted.

The panel holds about 83,000 compounds, 20% with a hit somewhere; the sample as a whole holds those more often.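 Plates (96-well) were seeded with cells, treated with compound at one concentration, and incubated for 48 hours before percent growth was determined.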 Unmarked numbers belong to inactive results. Active and inactive are the calls of the source. The calls were made as follows: active = growth percent below 10; inactive = the rest.

With `O=S(=O)(Nc1ccc2c(c1)OC(F)(F)O2)c1ccc(-c2cnc(C3CC3)o2)cc1`, the growth in the test on HCT-15 colon is 26.2%; in the test with HT29 colon it was 17.2%; in the test on SNB-75 CNS it was 19%; with SNB-19 CNS, 47%; in the test with U251 CNS, 32.6%; in the test on PC-3 prostate, 45.3%. For the same compound, the growth in the test with SK-MEL-5 melanoma is 38%; with UACC-62 melanoma, 29.4%; in the test on LOX IMVI melanoma it was 37.7%; with SK-MEL-28 melanoma, 58.3%; with SK-MEL-2 melanoma, 41.3%; in the test on EKVX NSCLC, 58%. Moreover, the growth is 52.8% in the test on SN12C renal; 56.7% in the test on UO-31 renal; 84.3% with TK-10 renal; 57.1% in the test with ACHN renal; 17.5% with CAKI-1 renal; 23.2% in the test on A498 renal. The growth was 24.1% with CCRF-CEM leukemia and 30.3% in the test with MOLT-4 leukemia.

With `Cc1ccc(-c2cc(-c3cccc4ccccc34)n3c(n2)nc2ccccc23)cc1`, the growth with HCT-15 colon was 48%; in the test with HT29 colon it was 73.4%; in the test with SNB-75 CNS, 46.8%; with SNB-19 CNS it was 53.5%; in the test with U251 CNS it was 48.9%; in the test on PC-3 prostate, 60.3%. For the same compound, the growth is 40.9% in the test on SK-MEL-5 melanoma; 43.5% in the test on UACC-62 melanoma; 56.6% with LOX IMVI melanoma; 77% in the test on SK-MEL-28 melanoma; 105% with SK-MEL-2 melanoma; 78.7% in the test on EKVX NSCLC. Also, the growth was 61.2% in the test with SN12C renal; 37.9% in the test on UO-31 renal; 69.1% in the test on TK-10 renal; 24.8% in the test on ACHN renal; 23.1% in the test on CAKI-1 renal; 52.5% in the test on A498 renal. Besides, the growth was 37.5% with CCRF-CEM leukemia and 4.63% (active) with MOLT-4 leukemia.

Take `O=S(=O)(Nc1ccc(-c2nc(-c3cccc(O)c3)c(-c3ccnc(Br)c3)[nH]2)cc1)c1ccccc1`: the growth is 13.3% in the test with HCT-15 colon; 31.8% in the test with HT29 colon; 5.4% (active) with SNB-75 CNS; 30.2% with SNB-19 CNS; 30.3% in the test on U251 CNS; 9.21% (active) in the test with PC-3 prostate. For the same compound, the growth was -26.4% (active) with SK-MEL-5 melanoma; 16.4% in the test on UACC-62 melanoma; -25% (active) with LOX IMVI melanoma; 33.1% in the test with SK-MEL-28 melanoma; 23.5% in the test with SK-MEL-2 melanoma; 53.3% with EKVX NSCLC. Also, the growth in the test with SN12C renal is 44.3%; in the test on UO-31 renal it was 24.7%; in the test on TK-10 renal it was 55.7%; in the test with ACHN renal it was 28.4%; in the test with CAKI-1 renal, 25.6%; in the test on A498 renal, 49.4%. The growth in the test with CCRF-CEM leukemia is -2.56% (active); in the test on MOLT-4 leukemia, -20.9% (active).

For the compound `CS(=O)(=O)c1ccc(-c2nn(-c3ccccc3)cc2/C=C/C(=O)c2ccc(Br)cc2)cc1`, the growth in the test with HCT-15 colon is 64%; in the test on HT29 colon, 97.8%; in the test with SNB-75 CNS it was 107%; with SNB-19 CNS it was 85.6%; in the test on U251 CNS, 86.1%; in the test on PC-3 prostate, 89.1%. In addition, the growth in the test on SK-MEL-5 melanoma was 92.4%; in the test with UACC-62 melanoma, 78.9%; in the test with LOX IMVI melanoma, 67.5%; in the test with SK-MEL-28 melanoma, 102%; in the test with SK-MEL-2 melanoma, 103%; in the test on EKVX NSCLC it was 87.5%. For the same compound, the growth with SN12C renal is 88.1%; in the test with UO-31 renal it was 79.6%; in the test on TK-10 renal it was 107%; in the test on ACHN renal it was 94%; in the test with CAKI-1 renal, 84.6%; in the test with A498 renal, 84.1%. Also, the growth was 41.8% with CCRF-CEM leukemia and 60.6% in the test on MOLT-4 leukemia.

In the case of `O=c1c2ccccc2nc(COc2ccccc2)n1/N=C/C=C/c1ccccc1`, the growth in the test on HCT-15 colon is 76.9%; with HT29 colon, 98.1%; in the test with SNB-75 CNS it was 83.4%; with SNB-19 CNS, 82.9%; in the test on U251 CNS, 98.4%; with PC-3 prostate it was 89.6%. For the same compound, the growth in the test with SK-MEL-5 melanoma is 99.3%; in the test with UACC-62 melanoma it was 94.5%; with LOX IMVI melanoma, 72.1%; in the test on SK-MEL-28 melanoma it was 94.3%; with SK-MEL-2 melanoma it was 94.5%; with EKVX NSCLC, 86.2%. Also, the growth in the test on SN12C renal was 87.6%; in the test with UO-31 renal, 89.8%; in the test with TK-10 renal it was 106%; in the test with ACHN renal it was 96.8%; with CAKI-1 renal, 103%; in the test with A498 renal, 98.6%. The values for the growth in the test on CCRF-CEM leukemia and in the test on MOLT-4 leukemia were 84.3% and 97.1%, respectively.

Turning to `N#Cc1c(-c2ccccc2)cc(-c2c[nH]c3ccccc23)nc1-c1c[nH]c2ccccc12`, the growth in the test on HCT-15 colon is 99.3%; in the test with HT29 colon, 103%; with SNB-75 CNS, 81.2%; in the test on SNB-19 CNS it was 97.6%; in the test on U251 CNS, 94.3%; in the test with PC-3 prostate, 92.4%. Moreover, the growth in the test on SK-MEL-5 melanoma is 99.2%; in the test with UACC-62 melanoma, 94.9%; in the test with LOX IMVI melanoma it was 100%; in the test on SK-MEL-28 melanoma, 110%; in the test with SK-MEL-2 melanoma, 97.7%; in the test on EKVX NSCLC it was 83.1%. Also, the growth in the test with SN12C renal is 95.6%; with UO-31 renal it was 68.3%; with TK-10 renal, 124%; with ACHN renal it was 96.4%; in the test on CAKI-1 renal, 87.3%; in the test on A498 renal, 98.7%. Besides, the values for the growth in the test on CCRF-CEM leukemia and in the test on MOLT-4 leukemia were 103% and 102%, respectively.

On to `CCC(=O)Nc1cc(Nc2cc(NC3CC3)n3ncc(C#N)c3n2)ccc1C`, for which the growth was 13% in the test with HCT-15 colon; 25.8% in the test on HT29 colon; -9.89% (active) with SNB-75 CNS; 25.9% in the test with SNB-19 CNS; 19.5% in the test with U251 CNS; 19.7% with PC-3 prostate. In addition, the growth in the test with SK-MEL-5 melanoma is 15.2%; in the test on UACC-62 melanoma, 18.9%; with LOX IMVI melanoma it was 21.1%; in the test with SK-MEL-28 melanoma it was 46.3%; in the test on SK-MEL-2 melanoma, 32.6%; in the test with EKVX NSCLC it was 39.1%. Besides, the growth with SN12C renal is 43.4%; with UO-31 renal it was 19.7%; in the test with TK-10 renal, 15.5%; with ACHN renal, 13.8%; in the test with CAKI-1 renal, 14.7%; with A498 renal it was -21.5% (active). In addition, the growth is 17.1% in the test on CCRF-CEM leukemia and 40.1% with MOLT-4 leukemia.

The values above are taken from PubChem BioAssay (NCI).
